Tests used:
Experiment in all cases: DAPPL (digital affinity profiling via proximity ligation, sequencing); 10 mM Tris-HCl pH 7.5, 50 mM NaCl, 1 mM DTT, 4% glycerol, room temperature, 30 min; GST-TFs on glutathione beads, 16-mer random dsDNA library, 0.1% formaldehyde crosslink after washing; high values mean tight binding
Details in all cases: protein: recombinant; tags: N-terminal GST; dsDNA, one strand shown
[1] = biological target: T1, FLI1 (Homo sapiens, UniProt Q01543 1-452)
T1 sequence: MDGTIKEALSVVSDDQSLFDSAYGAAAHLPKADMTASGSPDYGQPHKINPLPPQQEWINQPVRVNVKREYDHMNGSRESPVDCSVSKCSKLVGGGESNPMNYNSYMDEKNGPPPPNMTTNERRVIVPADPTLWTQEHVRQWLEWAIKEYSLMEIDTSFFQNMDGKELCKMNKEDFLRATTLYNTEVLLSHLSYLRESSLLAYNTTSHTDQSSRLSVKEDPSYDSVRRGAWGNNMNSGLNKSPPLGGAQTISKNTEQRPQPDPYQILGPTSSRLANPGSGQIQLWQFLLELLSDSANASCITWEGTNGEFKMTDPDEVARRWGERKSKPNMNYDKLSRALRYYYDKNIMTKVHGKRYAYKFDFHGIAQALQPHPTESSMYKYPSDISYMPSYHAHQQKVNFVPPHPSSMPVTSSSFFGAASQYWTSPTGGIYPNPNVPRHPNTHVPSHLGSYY
Procedure, shortened: (§1)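 The binding signal reported is, for every hexamer, its read frequency for a factor over its read frequency for the tag-only sample. Reads came from pools of yeast-expressed, GST-fused human transcription factors on glutathione beads, barcoded with DNA and mixed with that sample, which were incubated with 200 nmole of a random double-stranded 16-mer DNA library in Tris/NaCl/DTT/glycerol buffer at room temperature for 30 min. After washing, the pools were crosslinked with 0.1% formaldehyde, proximity-ligated with BsaI/T4 ligase for 1 h at 37 °C, PCR-amplified and sequenced on an Illumina NextSeq500.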

[2] = biological target: T2, ELK1 (Homo sapiens, UniProt P19419 1-428)
T2 sequence: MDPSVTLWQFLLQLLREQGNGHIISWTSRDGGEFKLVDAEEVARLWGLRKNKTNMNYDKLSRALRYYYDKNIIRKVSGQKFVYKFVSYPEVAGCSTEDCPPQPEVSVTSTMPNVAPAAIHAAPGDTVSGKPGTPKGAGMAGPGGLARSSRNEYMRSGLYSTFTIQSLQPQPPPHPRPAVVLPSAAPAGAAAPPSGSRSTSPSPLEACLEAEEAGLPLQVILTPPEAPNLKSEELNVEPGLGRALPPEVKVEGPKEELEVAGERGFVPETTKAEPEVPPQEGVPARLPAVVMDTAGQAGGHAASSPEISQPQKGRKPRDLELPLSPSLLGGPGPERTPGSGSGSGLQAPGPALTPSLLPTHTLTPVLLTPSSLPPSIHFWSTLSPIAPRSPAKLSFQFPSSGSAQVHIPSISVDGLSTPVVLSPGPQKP
Procedure, shortened: as §1

[3] = biological target: T3, GABPA (Homo sapiens, UniProt Q06546 1-454)
T3 sequence: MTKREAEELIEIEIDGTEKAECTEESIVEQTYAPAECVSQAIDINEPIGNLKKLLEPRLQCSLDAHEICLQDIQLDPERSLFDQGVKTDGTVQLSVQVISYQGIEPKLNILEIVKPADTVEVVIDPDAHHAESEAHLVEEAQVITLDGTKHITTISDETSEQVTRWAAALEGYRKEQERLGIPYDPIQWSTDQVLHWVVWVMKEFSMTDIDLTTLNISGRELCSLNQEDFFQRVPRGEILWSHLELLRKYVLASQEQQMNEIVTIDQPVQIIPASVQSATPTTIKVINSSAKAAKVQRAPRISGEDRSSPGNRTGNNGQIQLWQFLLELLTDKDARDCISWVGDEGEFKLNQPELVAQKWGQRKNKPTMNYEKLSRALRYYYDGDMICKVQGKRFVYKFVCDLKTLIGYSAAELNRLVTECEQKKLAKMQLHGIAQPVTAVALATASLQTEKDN
Procedure, shortened: as §1

[4] = biological target: T4, ERG (Homo sapiens, UniProt P11308 1-479)
T4 sequence: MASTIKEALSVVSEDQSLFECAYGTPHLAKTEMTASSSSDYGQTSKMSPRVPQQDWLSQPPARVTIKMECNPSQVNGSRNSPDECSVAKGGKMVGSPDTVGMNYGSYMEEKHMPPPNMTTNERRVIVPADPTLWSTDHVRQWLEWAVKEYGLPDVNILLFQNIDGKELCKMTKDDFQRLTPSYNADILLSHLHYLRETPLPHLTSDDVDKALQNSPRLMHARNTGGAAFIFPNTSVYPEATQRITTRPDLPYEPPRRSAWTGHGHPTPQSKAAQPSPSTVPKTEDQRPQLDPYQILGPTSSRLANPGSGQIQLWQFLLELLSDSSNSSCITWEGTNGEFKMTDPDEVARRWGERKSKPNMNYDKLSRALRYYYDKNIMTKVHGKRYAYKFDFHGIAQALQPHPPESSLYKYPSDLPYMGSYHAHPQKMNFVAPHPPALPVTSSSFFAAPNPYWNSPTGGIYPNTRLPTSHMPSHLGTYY
Procedure, shortened: as §1

[5] = biological target: ELF1 (Homo sapiens, UniProt P32519 1-619)
Procedure, shortened: as §1

[6] = biological target: T5, EHF (Homo sapiens, UniProt Q9NZC4 1-300)
T5 sequence: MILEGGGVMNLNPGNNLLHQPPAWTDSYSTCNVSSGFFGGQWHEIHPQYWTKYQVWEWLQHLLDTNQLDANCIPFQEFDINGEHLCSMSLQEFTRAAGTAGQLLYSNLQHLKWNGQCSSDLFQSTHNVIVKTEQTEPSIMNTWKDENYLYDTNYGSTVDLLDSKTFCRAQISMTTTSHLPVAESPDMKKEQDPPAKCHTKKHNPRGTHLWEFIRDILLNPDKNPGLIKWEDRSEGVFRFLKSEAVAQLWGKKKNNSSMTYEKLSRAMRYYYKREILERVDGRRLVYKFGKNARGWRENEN
Procedure, shortened: as §1

[7] = biological target: SPI1 (Homo sapiens, UniProt P17947 1-270)
Procedure, shortened: as §1

[8] = biological target: T6, ELK3 (Homo sapiens, UniProt P41970 1-407)
T6 sequence: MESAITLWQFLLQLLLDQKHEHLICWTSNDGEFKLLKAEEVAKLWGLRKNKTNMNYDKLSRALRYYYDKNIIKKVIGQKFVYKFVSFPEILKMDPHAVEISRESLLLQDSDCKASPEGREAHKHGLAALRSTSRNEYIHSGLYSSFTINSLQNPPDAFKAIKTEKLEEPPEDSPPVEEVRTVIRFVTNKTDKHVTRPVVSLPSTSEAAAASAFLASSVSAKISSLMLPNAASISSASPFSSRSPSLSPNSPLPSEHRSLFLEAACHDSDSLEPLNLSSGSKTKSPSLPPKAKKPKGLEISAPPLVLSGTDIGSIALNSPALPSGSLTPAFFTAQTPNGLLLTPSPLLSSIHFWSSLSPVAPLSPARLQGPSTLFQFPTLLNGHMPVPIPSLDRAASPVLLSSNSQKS
Procedure, shortened: as §1

[9] = biological target: SPIB (Homo sapiens, UniProt Q01892 1-262)
Procedure, shortened: as §1

Chain of SPIB (Q01892 whole entry): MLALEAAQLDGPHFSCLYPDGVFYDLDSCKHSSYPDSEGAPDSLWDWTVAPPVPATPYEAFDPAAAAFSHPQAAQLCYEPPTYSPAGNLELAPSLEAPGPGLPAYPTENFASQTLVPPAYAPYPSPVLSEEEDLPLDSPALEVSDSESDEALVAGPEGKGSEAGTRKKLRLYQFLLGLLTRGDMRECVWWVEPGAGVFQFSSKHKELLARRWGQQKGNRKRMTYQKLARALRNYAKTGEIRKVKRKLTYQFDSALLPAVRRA
Chain of ELF1 (P32519 whole entry): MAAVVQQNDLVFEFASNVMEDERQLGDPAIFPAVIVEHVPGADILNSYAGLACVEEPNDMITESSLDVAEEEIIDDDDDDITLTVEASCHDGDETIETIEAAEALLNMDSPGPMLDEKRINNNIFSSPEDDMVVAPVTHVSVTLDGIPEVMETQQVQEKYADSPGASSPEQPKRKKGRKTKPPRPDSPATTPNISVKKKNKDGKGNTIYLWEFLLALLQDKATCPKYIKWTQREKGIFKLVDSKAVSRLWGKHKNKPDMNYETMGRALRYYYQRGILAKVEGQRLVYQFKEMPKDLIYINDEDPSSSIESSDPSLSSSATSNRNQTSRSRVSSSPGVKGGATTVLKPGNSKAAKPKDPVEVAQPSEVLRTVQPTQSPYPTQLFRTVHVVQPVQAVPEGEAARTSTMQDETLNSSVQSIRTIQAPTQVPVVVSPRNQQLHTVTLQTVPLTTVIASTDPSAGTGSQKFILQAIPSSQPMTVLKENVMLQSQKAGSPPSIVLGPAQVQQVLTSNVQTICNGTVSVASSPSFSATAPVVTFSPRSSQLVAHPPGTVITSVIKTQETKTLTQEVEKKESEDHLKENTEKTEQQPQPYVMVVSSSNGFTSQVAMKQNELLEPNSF

Sequence | binding signal [1] | binding signal [2] | binding signal [3] | binding signal [4] | binding signal [5] | binding signal [6] | binding signal [7] | binding signal [8] | binding signal [9]
ACGACG | 1.15 fold enrichment (6-mer frequency, TF over GST control) | 1.15 fold enrichment (6-mer frequency, TF over GST control) | 1.22 fold enrichment (6-mer frequency, TF over GST control) | 1.1 fold enrichment (6-mer frequency, TF over GST control) | 1.09 fold enrichment (6-mer frequency, TF over GST control) | 1.1 fold enrichment (6-mer frequency, TF over GST control) | 1.11 fold enrichment (6-mer frequency, TF over GST control) | 1.15 fold enrichment (6-mer frequency, TF over GST control) | –
ATACCA | 1.02 fold enrichment (6-mer frequency, TF over GST control) | 1.07 fold enrichment (6-mer frequency, TF over GST control) | 1.02 fold enrichment (6-mer frequency, TF over GST control) | 1.01 fold enrichment (6-mer frequency, TF over GST control) | 1.06 fold enrichment (6-mer frequency, TF over GST control) | 1.08 fold enrichment (6-mer frequency, TF over GST control) | – | 1.06 fold enrichment (6-mer frequency, TF over GST control) | 1.01 fold enrichment (6-mer frequency, TF over GST control)
TTGCGC | 1.23 fold enrichment (6-mer frequency, TF over GST control) | 1.17 fold enrichment (6-mer frequency, TF over GST control) | 1.1 fold enrichment (6-mer frequency, TF over GST control) | 1.02 fold enrichment (6-mer frequency, TF over GST control) | 1.1 fold enrichment (6-mer frequency, TF over GST control) | 1.12 fold enrichment (6-mer frequency, TF over GST control) | 1.06 fold enrichment (6-mer frequency, TF over GST control) | 1.04 fold enrichment (6-mer frequency, TF over GST control) | –
CGGTAT | 1.08 fold enrichment (6-mer frequency, TF over GST control) | 1.12 fold enrichment (6-mer frequency, TF over GST control) | 1.01 fold enrichment (6-mer frequency, TF over GST control) | 1.13 fold enrichment (6-mer frequency, TF over GST control) | 1.1 fold enrichment (6-mer frequency, TF over GST control) | 1.08 fold enrichment (6-mer frequency, TF over GST control) | – | 1.01 fold enrichment (6-mer frequency, TF over GST control) | 1.07 fold enrichment (6-mer frequency, TF over GST control)
AAGCAG | 1.1 fold enrichment (6-mer frequency, TF over GST control) | 1.14 fold enrichment (6-mer frequency, TF over GST control) | 1.13 fold enrichment (6-mer frequency, TF over GST control) | 1.11 fold enrichment (6-mer frequency, TF over GST control) | 1.12 fold enrichment (6-mer frequency, TF over GST control) | 1.12 fold enrichment (6-mer frequency, TF over GST control) | 1.24 fold enrichment (6-mer frequency, TF over GST control) | 1.23 fold enrichment (6-mer frequency, TF over GST control) | –
GCTATG | 1.16 fold enrichment (6-mer frequency, TF over GST control) | 1.13 fold enrichment (6-mer frequency, TF over GST control) | 1.26 fold enrichment (6-mer frequency, TF over GST control) | 1.11 fold enrichment (6-mer frequency, TF over GST control) | 1.22 fold enrichment (6-mer frequency, TF over GST control) | 1.21 fold enrichment (6-mer frequency, TF over GST control) | 1.13 fold enrichment (6-mer frequency, TF over GST control) | 1.15 fold enrichment (6-mer frequency, TF over GST control) | 1.31 fold enrichment (6-mer frequency, TF over GST control)
AAGAAG | 1.05 fold enrichment (6-mer frequency, TF over GST control) | 1.09 fold enrichment (6-mer frequency, TF over GST control) | 1.01 fold enrichment (6-mer frequency, TF over GST control) | 1.06 fold enrichment (6-mer frequency, TF over GST control) | 1.05 fold enrichment (6-mer frequency, TF over GST control) | 1.07 fold enrichment (6-mer frequency, TF over GST control) | 1.13 fold enrichment (6-mer frequency, TF over GST control) | 1.05 fold enrichment (6-mer frequency, TF over GST control) | –
CGCTAG | 1.07 fold enrichment (6-mer frequency, TF over GST control) | 1.06 fold enrichment (6-mer frequency, TF over GST control) | 1.09 fold enrichment (6-mer frequency, TF over GST control) | 1.03 fold enrichment (6-mer frequency, TF over GST control) | 1.04 fold enrichment (6-mer frequency, TF over GST control) | 1.12 fold enrichment (6-mer frequency, TF over GST control) | 1.09 fold enrichment (6-mer frequency, TF over GST control) | 1.3 fold enrichment (6-mer frequency, TF over GST control) | –

From publication PMC7862700, “An all-to-all approach to the identification of sequence-specific readers for epigenetic DNA modifications on cytosine”
